In the antibiotic and cytotoxicity screens of Wong et al. (2023) one finds cytotoxicity call data, which are given here for 39 molecules.

Structures are written as SMILES. Screen size: about 39,000 compounds; about 3,300 (8.5%) were called active. Shown is part of a subset that was picked to be rich in actives.

The test system of the assay is HepG2. Nature of the assay: cytotoxicity call (relative viability < 0.9). Particulars: 10 µM.
As to `C[C@H]1CCCCO[C@H](CN(C)C(=O)Nc2ccc(C(F)(F)F)cc2)[C@@H](C)CN([C@@H](C)CO)C(=O)c2cc(NS(=O)(=O)c3cn(C)cn3)ccc2O1`, the cytotoxicity call was “inactive”.

For `C[C@@H]1CN([C@@H](C)CO)C(=O)c2cccc(NC(=O)Nc3ccc(C(F)(F)F)cc3)c2O[C@@H]1CN(C)S(C)(=O)=O`, the cytotoxicity call is “inactive”. Turning to `C[C@H](CO)N1C[C@H](C)[C@@H](CN(C)S(C)(=O)=O)Oc2cc(C#Cc3ccc(F)cc3)ccc2S1(=O)=O`, the cytotoxicity call was “inactive”. For `C[C@@H]1CN([C@H](C)CO)C(=O)c2cc(NC(=O)Nc3ccc4c(c3)OCO4)ccc2O[C@@H]1CN(C)Cc1ccc(C(F)(F)F)cc1` the value was “active”. Consider `Nc1cc(N)nc(SCCC(=O)O)n1`, for which the cytotoxicity call is “inactive”. For `COCC(=O)Nc1ccc2c(c1)C(=O)N(C)C[C@@H](OC)[C@@H](C)CN(Cc1ccccc1OC)[C@H](C)CO2` the value was “inactive”; for `C[C@@H]1CN([C@H](C)CO)S(=O)(=O)c2ccc(C#Cc3cccnc3)cc2O[C@H]1CN(C)C(=O)Nc1ccc2c(c1)OCO2`, “inactive”; for `C[C@@H]1CCCCO[C@@H](CN(C)CC2CCCCC2)[C@@H](C)CN([C@H](C)CO)C(=O)c2cc(NC(=O)Nc3cccc4ccccc34)ccc2O1`, “active”. In the case of `O=C(CCNc1n[nH]c(=O)[nH]c1=O)N1CCOCC1` it was “active”; in that of `O=C(O)c1ccc(/C2=C3\C=CC(=N3)/C(c3ccc(C(=O)O)cc3)=c3/cc/c4[n]3[Mn+][n]3c2ccc3/C(c2ccc(C(=O)O)cc2)=C2/C=CC(=N2)\C=4c2ccc(C(=O)O)cc2)cc1`, “inactive”; in that of `CO[C@H]1CN(C)C(=O)c2cc(NS(=O)(=O)c3ccccc3)ccc2OC[C@H](C)N(C(=O)NC(C)C)C[C@@H]1C`, “inactive”. In the case of `C[C@@H]1CN([C@H](C)CO)C(=O)c2cccc(NS(=O)(=O)c3ccc(F)cc3)c2O[C@H]1CN(C)S(=O)(=O)c1ccccc1` it was “inactive”; in that of `CCCNC(=O)Nc1ccc2c(c1)OC[C@@H](C)N(Cc1ccc(-c3ccccn3)cc1)C[C@@H](C)[C@H](OC)CN(C)C2=O`, “inactive”; in that of `COc1ccc(NC(=O)Nc2ccc3c(c2)C(=O)N([C@H](C)CO)C[C@H](C)[C@@H](CN(C)S(=O)(=O)c2ccc(C)cc2)OCCCC[C@@H](C)O3)cc1`, “inactive”. Consider `C[C@@H]1CN([C@H](C)CO)C(=O)c2cccc(NC(=O)C3CCCCC3)c2O[C@H]1CN(C)Cc1ccc(Cl)c(Cl)c1`, for which the cytotoxicity call was “inactive”. In the case of `Cc1noc(C)c1NC(=O)Nc1ccc2c(c1)CC(=O)N([C@H](C)CO)C[C@H](C)[C@@H](CN(C)Cc1ccc(C(=O)Nc3ccccc3N)cc1)O2` it was “inactive”; in that of `NNS(=O)(=O)c1ccc(Oc2ccc(S(=O)(=O)NN)cc2)cc1`, “active”; in that of `CC(C)NC(=O)Nc1ccc2c(c1)C(=O)N([C@H](C)CO)C[C@H](C)[C@@H](CN(C)CC1CCCCC1)OCCCC[C@H](C)O2`, “inactive”. In the case of `COc1ccc(CN(C)C[C@@H]2OCCCC[C@@H](C)Oc3ccc(NS(=O)(=O)c4ccc(F)cc4)cc3C(=O)N([C@H](C)CO)C[C@H]2C)cc1` it was “inactive”; in that of `O=c1ccc2c[nH][nH]c-2c1`, “inactive”.

In the case of `C[C@H]1CN([C@@H](C)CO)C(=O)c2cc(NC(=O)Nc3ccc(C(F)(F)F)cc3)ccc2O[C@H]1CN(C)Cc1ccncc1`, the cytotoxicity call is “inactive”. In the case of `C[C@@H]1CN([C@@H](C)CO)S(=O)(=O)c2ccc(C#Cc3ccccc3)cc2O[C@@H]1CN(C)C(=O)c1ccccn1` it was “inactive”; in that of `Cc1ccc(S(=O)(=O)Nc2cccc3c2O[C@H](CN(C)Cc2ccc(C(F)(F)F)cc2)[C@@H](C)CN([C@@H](C)CO)C3=O)cc1`, “inactive”. Regarding `C[C@H]1CN([C@@H](C)CO)S(=O)(=O)c2ccc(C#Cc3ccc(F)cc3)cc2O[C@H]1CN(C)C(=O)CN(C)C`, the cytotoxicity call was “inactive”. As for `COc1ccc(S(=O)(=O)Nc2ccc3c(c2)C(=O)N([C@H](C)CO)C[C@H](C)[C@H](CN(C)C(=O)Nc2ccc(C(F)(F)F)cc2)OCCCC[C@H](C)O3)cc1`, the cytotoxicity call is “inactive”.

For `C[C@@H]1CCCCO[C@H](CN(C)C(=O)NC2CCCCC2)[C@H](C)CN([C@H](C)CO)C(=O)c2cc(NS(=O)(=O)c3ccc(Cl)cc3)ccc2O1`, the cytotoxicity call was “active”. For `COc1ccc(S(=O)(=O)N(C)C[C@@H]2Oc3c(NC(=O)Nc4c(C)noc4C)cccc3C(=O)N([C@H](C)CO)C[C@H]2C)cc1` the value was “inactive”; for `C[C@@H]1CN([C@@H](C)CO)C(=O)c2cccc(NS(=O)(=O)c3ccc(Cl)cc3)c2O[C@@H]1CN(C)Cc1ccc(C(=O)Nc2ccccc2N)cc1`, “active”. Consider `C[C@@H]1CN([C@H](C)CO)S(=O)(=O)c2ccc(C#Cc3ccncc3)cc2O[C@@H]1CN(C)S(=O)(=O)c1ccc(F)cc1`, for which the cytotoxicity call was “active”.

For the molecule `C[C@H](CO)N1C[C@H](C)[C@@H](CN(C)C(=O)Nc2ccc3c(c2)OCO3)OCCCC[C@H](C)Oc2ccc(NC(=O)NC3CCCCC3)cc2C1=O`, the cytotoxicity call was “inactive”. Regarding `COc1ccc(S(=O)(=O)N(C)C[C@H]2Oc3cc(-c4ccccc4OC)ccc3S(=O)(=O)N([C@H](C)CO)C[C@H]2C)cc1`, the cytotoxicity call is “active”. In the case of `COc1ccc(S(=O)(=O)Nc2cccc3c2O[C@@H](CN(C)C(=O)NC(C)C)[C@H](C)CN([C@@H](C)CO)C3=O)cc1` it was “inactive”.

Take `COc1ccccc1C#Cc1ccc2c(c1)O[C@@H](CN(C)Cc1ccncc1)[C@H](C)CN([C@H](C)CO)S2(=O)=O`: the cytotoxicity call was “inactive”. For `CCCOc1cc(N)ccc1C(=O)OCCN(CC)CC.Cl` the value was “inactive”; for `CN1C(=O)c2cc(NC(=O)c3cscn3)ccc2OC[C@@H]2O[C@H](CC(=O)N3CCOCC3)CC[C@@H]21`, “inactive”. Regarding `C[C@H](CO)N1C[C@H](C)[C@@H](CN(C)S(C)(=O)=O)Oc2ccc(NC(=O)Cn3cnnn3)cc2CC1=O`, the cytotoxicity call is “inactive”.

On to `C[C@@H]1CN([C@H](C)CO)C(=O)c2cc(NS(=O)(=O)c3ccc(Cl)cc3)ccc2O[C@@H](C)CCCCO[C@@H]1CN(C)Cc1ccc2c(c1)OCO2`, for which the cytotoxicity call is “inactive”.

For `COc1ccc(S(=O)(=O)N(C)C[C@@H]2Oc3ccc(NS(=O)(=O)c4ccccc4)cc3CC(=O)N([C@@H](C)CO)C[C@H]2C)cc1`, the cytotoxicity call was “active”. In the case of `C[C@@H]1CN([C@H](C)CO)S(=O)(=O)c2ccc(C#Cc3ccncc3)cc2O[C@@H]1CN(C)C(=O)Nc1ccc2c(c1)OCO2` it was “active”.
